Assay results as given in PubChem BioAssay (Tox21).
Records with an inconclusive call do not appear. Entries that show only a call come without a potency. Calls of active or inactive are those of the source. Unless noted, the call rests on the fitted dose curve; in most records, active means well fitted curve in the direction sought with a large enough effect in the repeat runs; inconclusive means weak or mixed curves; inactive means no such curve, though single readings can be large; an effect the other way counts as inactive or inconclusive.

Assays:
[1] = qHTS assay to identify small molecule agonists of the RXR signaling pathway - cell viability counter screen (AID 1159529); further: nearly all actives have a fitted effect of over 50% in size; further: potency means the concentration at half of the fitted maximal effect
How it was run: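 RXR-alpha-UAS-bla HEK 293T cells in medium with 2% charcoal-stripped FBS were preincubated 5 hr, then exposed to compounds for 16 hr at 37 C. Viability was read as CellTiter-Glo luminescence after 30 min at room temperature.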

[2] = qHTS assay to identify small molecule antagonists of the retinoid acid receptor (RAR) signaling pathway - cell viability counter screen (AID 1159551); further: nearly all actives have a fitted effect of over 35% in size
How it was run: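 Seed C3RL4 cells; next day add compound, then retinol to 1 uM final; incubate 6 h at 37 C; add CellTiter-Glo; read luminescence after 30 min at RT.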

[3] = qHTS assay to identify small molecule antagonists of the retinoic acid receptor (RAR) signaling pathway (AID 1159552; further: nearly all actives have a fitted effect of over 50% in size; further: potency means the concentration at half of the fitted maximal effect)
How it was run: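 RARE-luc C3RL4 cells; cpds + 1 uM (final) retinol, 6 hr, 37 C/5% CO2; luciferase reagent, 30 min RT, luminescence readout. Inhibitors of retinol-driven signal scored.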

[4] = qHTS assay to identify small molecule antagonists of the estrogen related receptor (ERR) signaling pathway from Tox21 library - cell viability counter screen (AID 1224834); further: nearly all actives have a fitted effect of over 30% in size
How it was run: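 CellTiter-Fluor fluorescence measured; ERR cells; 17.5 h compound incubation at 37 C; 30 min reagent step.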

[5] = target: Luciferin 4-monooxygenase (Photinus pyralis) (UniProt P08659); assay: qHTS assay to identify small molecule inhibitors of firefly luciferase (AID 1224835); further: nearly all actives have a fitted effect of over 25% in size; further: potency means the concentration at half of the fitted maximal effect
How it was run: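 Inhibition of purified Photinus luciferase is measured by luminescence. Substrate levels (D-luciferin, ATP) sit at their KM values. Each compound is tested in a concentration series.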

[6] = qHTS assay to identify small molecule agonists of the constitutive androstane receptor (CAR) signaling pathway - cell viability counter screen (AID 1224836); further: nearly all actives have a fitted effect of over 45% in size; further: potency means the concentration at half of the fitted maximal effect
How it was run: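 HepG2 cells stably carrying hCAR and a CYP2B6-2.2kb reporter were plated 4 h, then given compounds at 15 concentrations plus PK11195 (final 0.75 uM). After 23 h at 37 C, viability was read by CellTiter-Fluor fluorescence.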

[7] = qHTS assay to identify small molecule antagonists of the constitutive androstane receptor (CAR) signaling pathway - cell viability counter screen (AID 1224837); further: nearly all actives have a fitted effect of over 45% in size; further: potency means the concentration at half of the fitted maximal effect
How it was run: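 Using CellTiter-Fluor, viability is scored in HepG2 cells stably carrying hCAR and a 2.2kb CYP2B6 reporter after 23 hr compound exposure across 15 concentrations, with CITCO present at 50 nM.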

[8] = target: Nuclear receptor subfamily 1 group I member 3 (Homo sapiens) (UniProt Q14994); assay: qHTS assay to identify small molecule antagonists of the constitutive androstane receptor (CAR) signaling pathway (AID 1224838); further: nearly all actives have a fitted effect of over 40% in size; further: potency means the concentration at half of the fitted maximal effect
How it was run: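 Reporter luminescence was quantified after 24 h exposure of hCAR/CYP2B6-2.2kb double-stable HepG2 cells to compounds at 15 concentrations in the presence of 50 nM CITCO final.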

[9] = target: Nuclear receptor subfamily 1 group I member 3 (Homo sapiens) (UniProt Q14994); assay: qHTS assay to identify small molecule agonists of the constitutive androstane receptor (CAR) signaling pathway (AID 1224839); further: nearly all actives have a fitted effect of over 15% in size; further: potency means the concentration at half of the fitted maximal effect
How it was run: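 HepG2 cells stably expressing hCAR and a CYP2B6-2.2kb luciferase reporter were treated with compounds at 15 concentrations plus 0.75 uM PK11195 (final) for 24 h at 37 C; luminescence was read after ONE-Glo addition.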

[10] = qHTS assay to identify small molecule antagonists of the estrogen related receptor signaling pathway with the pleiotropic PPARgamma coactivator (PGC) from Tox21 10K library - cell viability counter screen (AID 1224840; active means well fitted cell-killing curve with a large enough effect in the repeat runs, not every such curve was filed as active; further: nearly all actives have a fitted effect of over 40% in size)
How it was run: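 Here the PGC/ERR cells serve as a cytotoxicity control: they are exposed to compounds for 17.5 hours at 37 C, and live-cell signal is quantified using CellTiter-Fluor fluorescence.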

[11] = qHTS assay to identify small molecule antagonists of the estrogen related receptor signaling pathway with the pleiotropic PPARgamma coactivator (PGC) from Tox21 10K library (AID 1224841; call rule not given here; further: actives are mostly falling curves and most rising ones were filed inactive; nearly all actives have a fitted effect of over 50% in size; further: potency means the concentration at half of the fitted maximal effect)
How it was run: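 Each well held 2,000 PGC/ERR cells, pre-incubated six hours (37 C, 5% CO2). Test substances in DMSO were added by pin tool and left for 18 h at 37 C before luciferase detection by One-Glo.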

[12] = qHTS assay to identify small molecule agonists of the retinoic acid receptor (RAR) signaling pathway (AID 1159553)
How it was run: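 Activation of retinol signaling was monitored via a RARE luciferase reporter in C3RL4 cells. After 6 hr compound treatment at 37 C, detection reagent was added for 30 min at room temperature before luminescence reading.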

[13] = qHTS assay to identify small molecule agonists of the estrogen related receptor signaling pathway with the pleiotropic PPARgamma coactivator (PGC) from Tox21 10K library (AID 1224842); further: nearly all actives have a fitted effect of over 15% in size
How it was run: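 Luminescence from One-Glo (30 min, room temperature) measured after PGC/ERR cells had 18 h at 37 C with pinned compound (23 nL in DMSO). Cells had been seeded at 2,000 per well and pre-incubated 6 h.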

[14] = qHTS assay to identify small molecule antagonists of the estrogen related receptor (ERR) signaling pathway (AID 1224819; further: potency means the concentration at half of the fitted maximal effect; nearly all actives have a fitted effect of over 50% in size)
How it was run: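 qHTS in ERR cells, 2,000/well, 1536 format. Cpd (DMSO) added after 6 h settle, 18 h 37 C. One-Glo luminescence, 30 min RT.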

[15] = qHTS assay to identify small molecule agonists of the estrogen related receptor (ERR) signaling pathway (AID 1224820)
How it was run: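 Cells: ERR line from NTP, 2,000/well. Pre-incubation 6 h, 37 C/5% CO2. Compound (DMSO) pin transfer, 18 h 37 C. One-Glo, 30 min RT, luminescence.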

[16] = test system: estrogen-related receptor alpha (ERRalpha) with PGC-1alpha coactivator, human; assay: qHTS assay to identify small molecule antagonists of the estrogen related receptor signaling pathway with the pleiotropic PPARgamma coactivator (PGC) (AID 1224821; calls by dose curve)
How it was run: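 Luminescent read-out (One-Glo, 30 min at room temperature) following 18 h treatment of PGC/ERR cells at 37 C with compounds delivered in DMSO. Cells had settled 6 h at 37 C/5% CO2 before dosing.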

[17] = qHTS assay to identify small molecule agonists of the estrogen related receptor signaling pathway with the pleiotropic PPARgamma coactivator (PGC) (AID 1224823)
How it was run: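 Steps: plate PGC/ERR cells at 2,000 cells/well; incubate 6 h, 37 C/5% CO2; pin-transfer compounds (DMSO); incubate 18 h, 37 C; add One-Glo; 30 min RT; read luminescence.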

Luciferin 4-monooxygenase (Photinus pyralis), sequence (P08659 whole entry, looked up): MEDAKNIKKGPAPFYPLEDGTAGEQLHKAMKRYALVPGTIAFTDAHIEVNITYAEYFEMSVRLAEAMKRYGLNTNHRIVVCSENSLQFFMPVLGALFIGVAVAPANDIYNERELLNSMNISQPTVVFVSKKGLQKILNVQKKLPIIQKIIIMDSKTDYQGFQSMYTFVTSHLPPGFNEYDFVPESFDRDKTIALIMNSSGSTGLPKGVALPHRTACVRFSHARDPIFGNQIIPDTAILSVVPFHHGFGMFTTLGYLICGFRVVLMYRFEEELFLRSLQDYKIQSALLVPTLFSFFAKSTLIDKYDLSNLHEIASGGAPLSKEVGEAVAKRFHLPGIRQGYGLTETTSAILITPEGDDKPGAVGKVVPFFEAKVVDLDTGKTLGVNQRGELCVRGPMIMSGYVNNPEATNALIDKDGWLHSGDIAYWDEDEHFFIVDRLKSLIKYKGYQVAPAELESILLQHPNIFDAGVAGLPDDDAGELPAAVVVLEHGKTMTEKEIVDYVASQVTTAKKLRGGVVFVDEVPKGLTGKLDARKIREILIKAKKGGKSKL
Nuclear receptor subfamily 1 group I member 3 (Homo sapiens), sequence (Q14994 whole entry, looked up): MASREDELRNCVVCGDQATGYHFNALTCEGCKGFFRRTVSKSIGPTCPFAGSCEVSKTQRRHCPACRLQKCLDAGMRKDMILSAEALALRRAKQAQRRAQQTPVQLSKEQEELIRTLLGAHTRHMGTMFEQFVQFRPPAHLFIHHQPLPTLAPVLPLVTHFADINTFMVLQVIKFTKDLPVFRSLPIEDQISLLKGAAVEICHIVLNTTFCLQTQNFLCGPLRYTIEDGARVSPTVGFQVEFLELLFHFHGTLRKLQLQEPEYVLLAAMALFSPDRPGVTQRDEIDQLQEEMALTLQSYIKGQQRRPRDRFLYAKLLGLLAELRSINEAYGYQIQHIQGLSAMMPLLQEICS

| SMILES | Potency [1] | Potency [2] | Potency [3] | Potency [4] | Potency [5] | Potency [6] | Potency [7] | Potency [8] | Potency [9] | Potency [10] | Potency [11] | Potency [12] | Potency [13] | Potency [14] | outcome [15] | Potency [16] | Potency [17] |
| --- | --- | --- | --- | --- | --- | --- | --- | --- | --- | --- | --- | --- | --- | --- | --- | --- | --- |
| CC(C)CCCCCOC(=O)CCCCC(=O)OCCCCCC(C)C | inactive | inactive | inactive | inactive | inactive | inactive | inactive | inactive | inactive | inactive | inactive |  |  |  |  |  |  |
| CC(=O)N(c1onc(C)c1C)S(=O)(=O)c1ccc(N)cc1 | inactive | inactive | inactive | inactive |  | inactive | inactive | inactive | inactive | inactive |  |  |  |  |  |  |  |
| Nc1ccc(S(=O)(=O)O)cc1 | inactive | inactive | inactive | inactive | inactive | inactive | inactive | inactive |  | inactive | inactive | inactive |  |  |  |  |  |
| CCCCC(CC)C(=O)OCCOCCOCCOCCOC(=O)C(CC)CCCC (stereo not drawn) | inactive | inactive | inactive | inactive | inactive | inactive |  | inactive |  | inactive |  | inactive | inactive |  |  |  |  |
| CCCOC(=O)c1ccc(C(=O)OCCC)nc1 | inactive | inactive | inactive | inactive |  | inactive | inactive | inactive |  | inactive |  |  |  |  |  |  |  |
| CC(C)(CCl)c1ccccc1 | inactive | inactive | inactive | inactive | inactive | inactive | inactive | inactive | inactive | inactive |  |  |  |  |  |  |  |
| CCCCCCCCCCCC[N+](C)(C)CCCS(=O)(=O)[O-] | inactive | inactive | inactive | inactive | inactive |  | inactive | inactive | inactive | inactive |  | inactive |  |  |  |  |  |
| CCC(=O)Oc1ccc(/C(CC)=C(\CC)c2ccc(OC(=O)CC)cc2)cc1 | 54.9 µM (active) | inactive | inactive |  | inactive | inactive |  |  |  | inactive |  |  | inactive |  |  |  |  |
| CO[C@@]12[C@H](COC(N)=O)C3=C(C(=O)C(C)=C(N)C3=O)N1C[C@@H]1N[C@@H]12 | inactive | inactive | 10.6 µM (active) |  | inactive | 9.44 µM (active) | 9.44 µM (active) | 0.75 µM (active) | inactive |  | 23.7 µM (active) |  | inactive |  |  |  |  |
| CCOC(=O)[C@@H](C)Oc1ccc(Oc2nc3ccc(Cl)cc3o2)cc1 | inactive | inactive | inactive | inactive |  | inactive | inactive | inactive |  | inactive | inactive |  | inactive |  |  |  |  |
| CCOC(=O)C(C)Oc1ccc(Oc2nc3ccc(Cl)cc3o2)cc1 (stereo not drawn) | inactive | inactive | inactive | inactive | 39.9 µM (active) | inactive | inactive | inactive |  | inactive | inactive |  | inactive |  |  |  |  |
| Nc1ccc(C(=O)OCCCOC(=O)c2ccc(N)cc2)cc1 | inactive | inactive | inactive | inactive | inactive | inactive | inactive | inactive | 30.6 µM (active) |  |  |  |  |  |  |  |  |
| COc1ccc(CCC(=O)c2c(O)cc(O[C@@H]3O[C@H](CO)[C@@H](O)[C@H](O)[C@H]3O[C@@H]3O[C@@H](C)[C@H](O)[C@@H](O)[C@H]3O)cc2O)cc1O | inactive | inactive | inactive | inactive |  | inactive | inactive |  |  | inactive | inactive | inactive |  |  |  |  |  |
| CCCCC(=O)O[C@]1(C(=O)CO)[C@@H](C)C[C@H]2[C@@H]3CCC4=CC(=O)C=C[C@]4(C)[C@@]3(F)[C@@H](O)C[C@@]21C | inactive | inactive | 61.1 µM (active) |  | inactive | inactive | inactive |  |  |  |  |  | inactive |  |  |  |  |
| O=C(O)c1c(O)c(-c2ccccc2)nc2ccccc12 | inactive | inactive | inactive | inactive | 34.7 µM (active) | inactive | inactive | inactive |  | inactive |  |  |  |  |  |  |  |
| O=C(OCCOCCO)c1ccccc1Nc1cccc(C(F)(F)F)c1 | inactive | inactive | inactive |  |  | inactive | inactive | inactive | inactive |  |  | inactive |  |  |  |  |  |
| COCCOC(=O)C1=C(C)NC(C)=C(C(=O)OC/C=C/c2ccccc2)C1c1cccc([N+](=O)[O-])c1 (stereo not drawn) | inactive | inactive |  |  | inactive | inactive |  | inactive |  |  | 23.7 µM (active) | inactive |  | 11.9 µM (active) | inactive | 17.4 µM (active) | inactive |
| CC(=O)Oc1ccc(C(=C2CCCCC2)c2ccc(OC(C)=O)cc2)cc1 | inactive | inactive | inactive | inactive | inactive | inactive |  | inactive |  | inactive |  |  |  |  |  |  |  |
